Compound activity deposited in PubChem by National Center for Advancing Translational Sciences (NCATS).
RE007 growth inh – less growth of the S. pombe RE007 Vpr strain | S. pombe RE007 Vpr strain, BacTiter-Glo ATP luminescence, 24 h | Potency, µM (titrated, usually from 92.2 µM), without a hit: at the highest dose activity change, negative = less growth, usual class: inhibitors | 0.21% of 360,000 active | AID 651644; active = well fitted falling curve with a large enough effect; inconclusive = small, poorly fitted or top-dose-only effect; inactive = no such curve, though single readings can be large or run the other way; also: nearly all actives have a fitted effect of over 50% in size
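Fission yeast RE007 carrying one integrated HIV-1 vpr copy, seeded at OD 0.01 in PMG+AL medium with 23 nL pinned compound. Grown 24 h at 30 degrees; viability read by BacTiter-Glo luminescence after 5 min.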
LmPK inh – LmPK (Leishmania mexicana) enzyme inhibition. Potency, µM (doses to about 57.5 µM), inactives show top-dose activity change, negative = inhibition, usual class: inhibitors. 0.37% of 290,000 active. AID 1721. purified LmPK, Kinase-Glo ATP luminescence, 1 h
Target sequence (Q27686 whole entry, looked up): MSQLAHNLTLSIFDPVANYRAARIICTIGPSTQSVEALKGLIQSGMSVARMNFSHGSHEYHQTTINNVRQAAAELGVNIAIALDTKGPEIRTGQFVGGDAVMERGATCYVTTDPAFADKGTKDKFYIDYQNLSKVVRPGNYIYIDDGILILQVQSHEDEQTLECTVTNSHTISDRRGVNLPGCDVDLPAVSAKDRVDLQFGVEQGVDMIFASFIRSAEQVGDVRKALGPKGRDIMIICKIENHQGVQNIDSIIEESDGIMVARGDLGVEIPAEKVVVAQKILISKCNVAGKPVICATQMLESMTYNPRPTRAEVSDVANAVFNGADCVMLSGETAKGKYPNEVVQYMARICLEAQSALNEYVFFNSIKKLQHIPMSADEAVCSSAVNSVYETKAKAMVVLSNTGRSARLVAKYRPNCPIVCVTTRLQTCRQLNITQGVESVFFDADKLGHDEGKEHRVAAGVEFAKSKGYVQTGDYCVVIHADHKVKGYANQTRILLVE
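0.1 nM LmPK, 0.5 mM PEP, 0.1 mM ADP; 50 mM imidazole pH 7.2, 7 mM MgCl2, 50 mM KCl; 1 h RT. Kinase-Glo luminescence readout, normalized to no-enzyme (full inhibition) and uninhibited wells.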
TbPYK inhibitor – T. brucei pyruvate kinase inhibition | TbPYK enzyme, Kinase-Glo Plus ATP luminescence, 45 min | Potency, µM (doses to about 76.8 µM), for the others: top-dose activity, negative = inhibition, most hits filed as inhibitors | 0.12% of 410,000 active | Q57TT1; also: nearly all actives have a fitted effect of over 50% in size
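ADP (130 uM final) triggers the TbPYK reaction after compound addition; incubation is 45 min at room temperature. Kinase-Glo Plus is then added and luminescence imaged. Normalized data are fitted to concentration-effect curves.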
Giardia FBPA inh – Giardia lamblia aldolase inhibition; A8B2U2; purified Giardia FBPA; Potency, µM (series often up to 59.6 µM), without a hit: at the highest dose activity, negative = inhibition, most hits filed as inhibitors; 0.71% of 290,000 active; AID 2451; also: nearly all actives have a fitted effect of over 55% in size
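40 nM FBPA preincubated 10 min at RT with compound (up to 57.5 uM final), then substrate plus GAPDH/TPI/NAD/arsenate coupling and diaphorase/resazurin added. Fluorescence read after 20 min at RT, 525/598 nm.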
The depositor's hits bear a star; ? = inconclusive; . = no result given; ! = not confirmed by another sample; [ ] = dose if it differs, or a comment. This is a sample that favours compounds with a hit; in the whole collection about 0.95% have one here. Unless noted, calls follow the shape of the dose curve; as a rule, active = well fitted curve in the direction sought with a large enough effect; inconclusive = small, poorly fitted or top-dose-only effect, or another doubt; inactive = no such curve, though single readings can be large; an effect the other way counts as inactive or inconclusive. % is scaled to controls: 0 for no effect and ±100 for the full control effect; potency is read from the fitted curve at half-maximal effect.

SMILES	RE007 growth inh	LmPK inh	TbPYK inhibitor	Giardia FBPA inh
CCOC(=O)CC(=O)CSc1nc(CC)c(C)cc1C#N	8%	-14%	-17%	2%
Cc1ccc2oc3nc(C)c(C(=O)O)cc3c(=O)c2c1	-19%	16µM*	?	2%
S=c1[nH]nc(-c2ccc(Cl)cc2)n1/N=C/c1ccco1	1%	-7%	4µM*	3%
O=C(NC1CCCC1)c1ccc(Cl)s1	-15%	-3%	-4%	.
Cc1[nH][nH]c(=O)c1C(c1ccc(Br)cc1)c1c(C)[nH][nH]c1=O	1%	1%	-2%	-23%
O=c1c2cc(F)ccc2sn1-c1ccc(F)cc1	11µM*	.	8.9µM*	.
O=S(c1ccccc1O)S(=O)c1ccccc1O (stereo unspecified)	35µM*	.	4.5µM*	.
Cc1ccsc1/C=N/NC(=O)c1ccc2c(c1)OCCO2	6%	22µM*	0%	-6%
NS(=O)(=O)c1ccc(NC2=CC(=O)C(=O)c3ccccc32)cc1	-27%	-7%	-12%	2.5µM*
COc1cccc(Nc2ccc3cc(S(=O)(=O)N4CCC(C)CC4)ccc3n2)c1	.	.	-1%	.
CCNC1=C(Cl)C(=O)c2ccccc2C1=O	16µM*	19%	-4%	?
CC(C)(O)C1Cc2cc(/C=C/C(=O)O)c(O)cc2O1 (stereo unspecified)	?	28µM*	?	-27%
CN(C)c1ncc2nc(-c3cccs3)c(=O)n(-c3ccccc3)c2n1	.	.	.	4%
Fc1c(F)c(F)c(N/N=C/c2c[nH]c3ccccc23)c(F)c1F	16µM*	-1%	-12%	-5%
COc1ccccc1-c1n[nH]c(=S)n1-c1ccccc1	0%	-24%	?	-13%
S=c1[nH]nc(-c2ccco2)n1-c1cccc2ccccc12	2%	7.9µM*	2.8µM*	0%
Cc1cc(Nc2ccccc2C(=O)O)ccc1Cl	.	.	-6%	.
CC(=O)c1ccc(-n2c(-c3cc(-c4ccsc4)n[nH]3)n[nH]c2=S)cc1	1%	20µM*	?	20%
c1ccc2c(c1)nnn1c3ccccc3nc21	.	10µM*	.	3%
CCCOc1ccc(CCc2n[nH]c(=S)n2Cc2ccccc2)cc1	22%	?	?	-5%
CCOC(=O)N1CCN(CCCc2ccccc2)CC1	6%	2%	-6%	?
C/C(CCN1CCCc2nc(C)c(C)cc21)=N\O[C@@H](C)CN1CCCCc2nc(C)c(C)cc21	.	.	.	3%[12.9 µM]
COc1cc([C@@H]2c3cc4c(cc3[C@@H](O[C@@H]3O[C@H]5CO[C@H](C)O[C@H]5[C@H](O)[C@@H]3O)[C@H]3COC(=O)[C@H]23)OCO4)cc(OC)c1OP(=O)(O)O	.	.	6%	.
Cn1nc(-c2ccccc2)nc1-c1ccccc1	-4%	.	0%	.
CCOC(=O)OCC1OC(C#Cc2ccc(Br)cc2)C=CC1OC(=O)OCC (stereo unspecified)	.	.	.	0%[12.9 µM]
SMILES	RE007 growth inh	LmPK inh	TbPYK inhibitor	Giardia FBPA inh
S=c1[nH]nc(CSCc2ccccc2Cl)n1C1CCCCC1	35%	?	?	6%
COc1ccc(S(=O)(=O)N2CCN(C3CC4CCC3C4)CC2)cc1 (stereo unspecified)	-5%	-1%	27%	-23%
COc1ccc(OC2C=CC(c3ccccc3)OC2CO)c(C(C)=O)c1 (stereo unspecified)	.	.	.	1%[12.9 µM]
CC1=C(C)/C(=N\OS(=O)(=O)c2ccccc2)C=CC1=O	7.9µM*	7%	2%	4.5µM*
CCc1ccc(S(=O)(=O)/N=C2\C=C(Nc3ccc(O)cc3)C(=O)c3ccccc32)cc1	-27%	-19%	?	1.4µM*
O/N=C/c1ccccc1OCc1ccccc1Cl	45µM*	1%	18%	8%
c1ccc(-c2cn3c(n2)-c2ccccc2C3)cc1	?	5.6µM*	?	-14%
COc1ccc(Cc2n[nH]c(=S)n2-c2ccc3c(c2)OCCO3)cc1	11%	-25%	?	-7%
Cc1ccc(/C=N/n2c(-c3ccccc3)csc2=S)cc1	.	.	-8%	.
Cc1ccc(C(=O)Nc2cc3ccccc3oc2=O)cc1	13%	13µM*	?	0%
NC[C@@H]1O[C@@H](O[C@H]2[C@@H](O)[C@H](O[C@@H]3[C@@H](O)[C@@H](N)C[C@H](N)[C@H]3O[C@H]3O[C@H](CN)[C@@H](O)[C@@H](O)[C@H]3N)O[C@H]2CO)[C@H](N)[C@@H](O)[C@@H]1O	.	.	-3%	.
O=[N+]([O-])c1nccn1CO[C@@H](CO)[C@H](O)CO	.	.	4%	.
CC(C)(C)c1cc(-c2n[nH]c(=S)n2-c2ccc(Cl)cc2)n[nH]1	2%	13µM*	?	8%
CC(c1ccc(F)cc1)n1c(-c2ccc3ccccc3n2)n[nH]c1=S (stereo unspecified)	9%	11µM*	-13%	.
Cc1ccc(NCCC(=O)c2cccs2)cc1C	40µM*	-1%	2%	1%
CSCC[C@H](NC(=O)[C@H](CCCNC(=N)N)NC(=O)[C@H](Cc1ccc(O)cc1)NC(=O)[C@@H]1CCCN1C(=O)CNC(=O)[C@H](CCC(=O)O)NC(=O)[C@H](CC(=O)O)NC(=O)[C@H](CCCCN)NC(=O)[C@H](CCCCN)NC(=O)[C@H](CCC(=O)O)NC(=O)[C@H](C)N)C(=O)N[C@@H](CCC(=O)O)C(=O)N[C@@H](Cc1cnc[nH]1)C(=O)N[C@@H](Cc1ccccc1)C(=O)N[C@@H](CCCNC(=N)N)C(=O)N[C@@H](Cc1c[nH]c2ccccc12)C(=O)NCC(=O)N[C@@H](CO)C(=O)N1CCC[C@H]1C(=O)N1CCC[C@H]1C(=O)N[C@@H](CCCCN)C(=O)N[C@@H](CC(=O)O)C(=O)O	.	.	.	-1%
COc1ccc2[nH]c3c(=O)n(CCCCC(=O)N4CCCC4)c(=S)[nH]c3c2c1	-6%	2µM*	?	4%
COc1ccc(/C=N/n2c(-c3n[nH]c4c3CCC4)n[nH]c2=S)c(OC)c1OC	43%	-8%	-38%	-8%
O=S1(=O)N=C(N/N=C/c2ccccn2)c2ccccc21	-1%	-6%	-6%	?
CCOC(=O)CNCCC(=O)c1ccc(Br)cc1	35µM*	-1%	-9%	-13%
CCOC(=O)Nc1ccc(NCc2ccc(F)cc2)nc1N	-12%	.	32µM*!	-29%
Cc1c(OCC(F)(F)F)ccnc1CS(=O)c1nc2ccccc2[nH]1 (stereo unspecified)	-2%[18.4 µM]	8%	1%	-15%
Nc1ccccc1C(=O)/C=C/c1ccc2c(c1)OCO2	?	14µM*	2%	0%
C[C@@H]1O[C@@H](O[C@H]2CC[C@@H](O[C@H]3[C@H](O)C[C@H](c4ccc5c(c4O)C(=O)C4=C(C5=O)[C@@]5(O)C(=O)C[C@](C)(O[C@H]6CC[C@H](O[C@H]7C=CC(=O)[C@H](C)O7)[C@H](C)O6)C[C@@]5(O)C=C4)O[C@@H]3C)O[C@H]2C)C=CC1=O	.	.	.	7.1µM*
Clc1ccccc1-c1nc(NCc2cccnc2)c2ccccc2n1	.	.	.	10%
SMILES	RE007 growth inh	LmPK inh	TbPYK inhibitor	Giardia FBPA inh
O=c1c(Cl)c(N2CCCCC2)cnn1-c1nc2ccccc2[nH]1	-14%	14µM*	?	-3%
C(=C\c1ccc2ccccc2n1)/c1ccccc1	?	13µM*	-15%	?
O=S(=O)(NCCNS(=O)(=O)c1cccs1)c1cccs1	4%	-2%	-5%	-3%
Clc1ccc2c(SCC3CO3)c3ccccc3nc2c1 (stereo unspecified)	1µM*	.	-20%	.
Cc1cccc(-n2c(C)n[nH]c2=S)c1	-4%	-29%	?	?
c1ccc(Nc2nc3ccccc3o2)cc1	?	16µM*	-6%	0%
N#C/C(=C\c1ccc(O)c(O)c1)C(N)=S	.	.	.	14µM*
CC1(C)OC(C)(C)/C(=C/Nc2ccc(O)cc2)C1=O	4%	1%	-16%	2.8µM*
S=c1[nH]nc(-c2ccc(Cl)cc2)n1/N=C/C=C/c1ccco1	-1%	-9%	?	-1%
CN(C)CCCC1Sc2ccccc2Sc2ccccc21 (stereo unspecified)	-2%	.	-6%	.
Cc1ccc(/C=C2\SC(=S)N(C3CCS(=O)(=O)C3)C2=O)o1 (stereo unspecified)	6%	-1%	-30%	?
CCN(CC)CCCNC(=O)C1CCN(S(C)(=O)=O)CC1	.	.	-11%	.
O=C(/C=C/Nc1ccc(F)cc1F)c1ccco1	-1%	10µM*	?	-12%
COc1ccc(-n2nc3cc(C)c(N)c(Br)c3n2)cc1	0%	?	?	7.1µM*
